Results from PubChem BioAssay AID1619 (SRMLSC, 2009).
In all, about 220,000 compounds went through this assay and about 830 (0.38%) were called active.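 The calls were made as follows: active = compound inhibiting the enzyme by more than half at any dose during confirmatory dose-response retesting; inconclusive = strong single-dose inhibitors picked by rank but not retested; inactive = the rest.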 These entries were drawn from the full list. Results with a measured potency or affinity are listed apart.

Target: Leucine aminopeptidase (Plasmodium falciparum (isolate 3D7)) (UniProt Q8IL11)
Assay: P. falciparum M17LAP inhibitors, primary screen, biochemical, fluorogenic H-Leu-NHMec substrate, 1536-well (AID 1619);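 also: plate controls were full reaction with DMSO carrier for no effect and no enzyme background for full effect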
Details: recombinant M17LAP, H-Leu-NHMec fluorogenic kinetic assay; at 30 µM; hits give high values

Sequence of Leucine aminopeptidase (Plasmodium falciparum (isolate 3D7)) (Q8IL11 whole entry, looked up): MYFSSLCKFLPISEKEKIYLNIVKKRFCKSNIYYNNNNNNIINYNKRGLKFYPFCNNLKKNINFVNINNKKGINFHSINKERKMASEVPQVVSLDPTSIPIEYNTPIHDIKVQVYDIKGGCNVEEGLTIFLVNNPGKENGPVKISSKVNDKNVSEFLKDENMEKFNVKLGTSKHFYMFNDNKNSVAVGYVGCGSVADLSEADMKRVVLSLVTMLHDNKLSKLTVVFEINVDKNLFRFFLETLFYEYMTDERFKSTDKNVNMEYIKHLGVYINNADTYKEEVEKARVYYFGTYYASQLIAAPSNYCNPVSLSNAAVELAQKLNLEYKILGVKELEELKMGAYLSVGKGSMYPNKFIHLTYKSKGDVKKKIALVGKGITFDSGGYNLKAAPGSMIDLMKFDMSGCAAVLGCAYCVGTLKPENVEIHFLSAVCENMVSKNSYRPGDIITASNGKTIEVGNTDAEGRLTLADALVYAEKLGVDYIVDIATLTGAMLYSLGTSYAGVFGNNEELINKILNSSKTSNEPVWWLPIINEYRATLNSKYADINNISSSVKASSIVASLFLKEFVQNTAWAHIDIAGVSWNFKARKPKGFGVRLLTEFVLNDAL

inhibition, inactive:
Cc1cc(C)c(OC2(c3ccccc3)OC(=O)c3ccccc32)c(C)c1 (centres undefined) -10.6%
Cc1ccccc1/C=N/N=C1/NC(=O)CCS1 23.8%
CN1CCC(=NNC(=O)C(=O)Nc2ccc(F)cc2)CC1 13.2%
COc1cccc(CNC(=O)CCNS(=O)(=O)c2cccc3nsnc23)c1 -1.94%
Cn1cccc1Cc1nnc(SCC(=O)N2CCc3ccccc32)n1CCc1ccccc1 36.6%
O=C(N/N=C/c1cccc([N+](=O)[O-])c1)c1cc(-c2ccc3c4c(cccc24)CC3)n[nH]1 -2.54%
O=C(N/N=C/c1ccccc1C(=O)O)c1cc(-c2ccc3c4c(cccc24)CC3)n[nH]1 91.8%
CC(C)=CC(=O)Nc1ccc(OCc2ccccc2)cc1 2.98%
O=C(NCC1CCCO1)/C(=C\c1cccc([N+](=O)[O-])c1)NC(=O)c1ccccc1 (centres undefined) -4.67%
O=C(O)Cn1c(=O)cnc2ccccc21 -13.7%
CC(C)C1N=C2c3ccccc3N=C(SCC#N)N2C1=O (centres undefined) -5.52%
CC(C)C1N=C2c3ccccc3N=C(SCC(=O)NCCc3ccc(S(N)(=O)=O)cc3)N2C1=O (centres undefined) -29.1%
CNC(=O)c1c2c(nc3ccc(Br)cc13)CCCC2 -4.18%
Cc1cccc(OCC(=O)Nc2ccc3c4c(cccc24)CC3)c1C 6.88%
Cc1ccc(-n2c(SCC(=O)Nc3ccc4c5c(cccc35)CC4)nc(O)c(C)c2=O)cc1 39%
Cc1ccc(-n2c(SCC(=O)Nc3ccc4c5c(cccc35)CC4)nc(O)cc2=O)cc1 26.7%
COc1ccc(-n2c(SCC(=O)Nc3cccc4ccccc34)nc(O)cc2=O)cc1 -2.11%
O=C(CSc1nc2ccccc2c(=O)n1-c1ccc(F)cc1)Nc1ccc2c(c1)CCC2 13.5%
Cc1nnc(SCC(=O)Nc2ccc3c4c(cccc24)CC3)n1C 0.6%
Cc1ccccc1Cn1nc(C)c(NC(=O)C2c3ccccc3Oc3ccccc32)c1C -14%
CCN(CC)C(=O)c1ccc(-c2nnc(OC)c3ccccc23)cc1 -4.54%
COC(=O)c1c(-c2cccs2)csc1NC(=O)c1cccnc1 15.9%
CCCn1c(SCC(=O)N2c3ccccc3Sc3ccccc32)nc2ccccc21 -2.24%
CC1CCCCN1Cc1c(C#N)c2ccccc2n1C (centres undefined) -2.84%
Cc1nnc(SCC2=C(C(=O)O)N3C(=O)C(NC(=O)Cn4nc(C(F)F)cc4C)C3SC2)s1 (centres undefined) 47.7%
Cc1c(Cl)c(C(F)F)nn1CC(=O)NC1C(=O)N2C(C(=O)O)=C(CSc3nnnn3C)CSC12 (centres undefined) 11.3%
O=C(Nc1ccc(Oc2cccc3ccccc23)cc1)c1ccco1 -4.51%
CCN1C(=O)CC(N2CCN(c3ccc(C(=O)c4ccncc4)cc3)CC2)C1=O (centres undefined) 31.2%
CC(=O)NC(C(=O)OCC(=O)N(c1ccccc1)c1ccccc1)C(C)C (centres undefined) 0.51%
Cc1cc(N2CCCC2)ccc1/C=C1/C(=O)N(C)C(=S)N1C 1.26%
Cc1cc(N2CCCC2)ccc1/C=C1\NC(=S)N(C)C1=O -1.37%
COc1cc2c(cc1OC)C(C(=O)N1CCCCC1)C(c1ccccc1F)N(C)C2=O (centres undefined) 2.89%
S=c1cnc2ccccc2[nH]1 6.02%
N#CCCn1cc(C(=O)N2CCCCC2)c(-c2cccc([N+](=O)[O-])c2)n1 4.89%
CC1(C)CC(=O)C(C(C2=C(O)CC(C)(C)CC2=O)c2ccc(Cl)c([N+](=O)[O-])c2)C(=O)C1 (centres undefined) 7.5%
CN(C)/C=N/c1sc2c(c1C#N)CCCCC2 5.07%
CN(C)/C=N/c1sc2c(c1C#N)CCCC2 0.79%
COc1cc(CNC2CCCC2)cc(Cl)c1OCc1ccccc1F -3.97%
CC(NC(=O)c1ccc(Br)cc1)c1ccccc1 (centres undefined) 12.4%
Cc1nc(-c2cccc(Cl)c2)n[nH]1 -5.31%
CCn1c(-c2cccc(Cl)c2)n[nH]c1=S 6.53%
COC(=O)CN1C(=O)C(O)(CC(=O)c2ccc(Cl)cc2)c2ccccc21 (centres undefined) 12.1%
C/C(=N/NC(=O)CSCc1ccc(Cl)cc1)c1cccc(NC(=O)c2ccccc2)c1 -0.71%
CN(C)C(=S)Nc1cccc(-c2n[nH]c(=S)o2)c1 4%
O=C(CCN1C(=O)c2ccccc2C1=O)Nc1ccc2c(c1)OCCO2 10.7%
O=C(CN1C(=O)CSc2ccccc21)Nc1ccc2c(c1)OCCO2 12.7%
CC1CC(=O)N(CC(=O)Nc2ccc3c(c2)OCCO3)c2ccccc2S1 (centres undefined) 51.7%
O=C(CN1C(=O)c2cccc3cccc1c23)Nc1ccc2c(c1)OCO2 31.3%
CC1CC(=O)N(CC(=O)NCc2ccc3c(c2)OCO3)c2ccccc2S1 (centres undefined) 24%
O=C(CN1C(=O)CCSc2ccccc21)Nc1ccc2c(c1)OCO2 48.6%
O=C(CCCNS(=O)(=O)c1cccs1)N1CCc2ccccc2C1 -15.3%
COc1ccccc1C(=O)N(NC(=O)Oc1ccccc1)C(C)(C)C -4.52%
COc1cc(/C=N/NC(=O)c2nonc2N)cc(OC)c1OC 12.6%
S=C(Nc1ccccc1)N(CCN1CCOCC1)Cc1cccc(Cl)c1 3.82%
CCOC(=O)c1[nH]c2ccc(Br)cc2c1NC(=O)CCN1CCCC(C)C1 (centres undefined) 19.3%
CCC(C)(C)NC(=O)CN(C(=O)c1snc(C(N)=O)c1N)c1ccc(OC)c(OC)c1 -0.26%
Cn1cnnc1SCC(=O)Nc1ccc(Br)cc1F 4.31%
COC(=O)c1ccc(Cl)c(NC(C)=O)c1 4.44%
CCc1ccccc1NC(=O)CSc1n[nH]c(C)c1[N+](=O)[O-] -11.3%
O=C(CSCC(=O)Nc1cccc2ccccc12)Nc1cccc2ccccc12 -9.94%
CCCn1c(SCC(=O)Nc2ccccc2CC)nnc1C(C)C -2.04%
O=C(CSc1ccccn1)Nc1cccc2ccccc12 6.7%
CC(C)n1cnnc1SCC(=O)Nc1ccc(Br)cc1F -3.86%
COC(=O)c1ccc(Cl)c(NC(=O)CN2CCN(C)CC2)c1 -7.62%
